The campaign covered roughly 52,000 compounds. About 4,300 (8.3%) were called active. The full list was thinned out, with actives kept by preference. A number with no mark means an inactive call. Cut-off read from the data, not from the text of the source: active = survival mostly below about 52% (no sharp cut-off); inactive = mostly above about 56%.

The test system of the assay is DeltatarO mutant. The assay can be described thus: S. aureus survival, RN4220 and DeltatarO strains – OD600, teichoic acid synthesis inhibitors, primary screen (AID 463173). The settings on record: S. aureus RN4220 wild type/DeltatarO growth, OD600, 18 h, hits give low values, screened at 18.75 µg/mL (by protocol).
Take `CCN(CC)C(=O)c1c(NC(=O)c2cccc(C)c2)sc2c1CCC(C)C2` (stereo not given): the survival is -1% (active).
Regarding `Cc1ccccc1CSc1nc2cc(C(=O)NC3CCCC3)ccc2c(=O)n1Cc1ccccc1`, the survival was 107%.
To `O=C(Nc1nnc(S(=O)(=O)N2CCOCC2)s1)c1cccc(Br)c1` belongs 42% (active); to `Cc1cccc(OCC(=O)Nc2ccccc2C(=O)OCc2cc(=O)n3ccsc3n2)c1`, 77%; to `CCOC(=O)C1CCCN(S(=O)(=O)c2cc(Br)cc3c2N(C(C)=O)CC3)C1` (stereo not given), 72%.
As for `CCOc1ccc(Cn2nnc(C(=O)Nc3ccc(Cl)cc3)c2N)cc1`, the survival was 88%.
As to `CCOc1ccc(-c2noc(CSc3nnc(Cc4ccccc4)n3-c3cccc(C)c3)n2)cc1`, the survival is 66%.
To `COc1ccc(S(=O)(=O)c2c(O)c3ccc(C(=O)NCc4ccc(F)cc4)cc3[nH]c2=O)cc1` belongs 108%; to `COc1ccc(C)cc1S(=O)(=O)NCC(c1ccc(N(C)C)cc1)N1CCc2ccccc21` (stereo not given), 55%; to `CCOc1ccc(N2CC(c3nc4ccccc4n3CCCCOc3ccc(OC)cc3)CC2=O)cc1` (stereo not given), 55%.
As to `COc1ccccc1N1CCN(C(=O)C2CCCN(S(=O)(=O)c3ccc4c(c3)CCCN4C(C)=O)C2)CC1` (stereo not given), the survival is 88%.
With `COC(=O)c1sc2cccc(F)c2c1S(=O)(=O)Nc1cc(OC)cc(OC)c1`, the survival is 8% (active).
To `Cc1ccc2nc(COc3cccc(NC(=O)c4ccccc4Cl)c3)cc(=O)n2c1` belongs 75%; to `CCOC(=O)c1ccc(NC(=O)CSc2c3c(nc4cc(Cl)ccc24)CCCC3)cc1`, 68%.
Take `CCC(CC)c1nn2c(=O)cc(COc3ccc(NC(=O)c4ccccc4C)cc3)nc2s1`: the survival was 81%.
As for `CCC(Sc1nc2ccncc2[nH]1)C(=O)Nc1cc(C)ccc1C` (stereo not given), the survival was 132%.
Consider `CC(NC(=O)c1ccc2c(c1)CCN2S(=O)(=O)c1ccccc1)c1ccccc1` (stereo not given), for which the survival is 37% (active).
With `CC(C)(C)c1ccc(C(=O)Nc2onc3c2CCCC3)cc1`, the survival is 56%.
Consider `Cc1ccc2c(c1)CC(C)N2S(=O)(=O)c1nnc(NC(=O)CC(C)C)s1` (stereo not given), for which the survival is 59%.
Then `Cc1cc(N)c(O)cc1C`, with 61%; and `Cc1nc2sc(C(=O)N(C)Cc3ccccc3)c(NC(=O)c3ccccc3)c2c(C)c1Cl`, with 60%; and `CCOC(=O)c1noc2nc(C)n(CC(=O)Nc3cccc(OC)c3)c(=O)c12`, with 108%.
For `CCCCNc1nc(Oc2ccc(=O)n(C)n2)nc(N2CCOCC2)n1`, the survival was 81%.
Then `COc1ccc(OC)c(NC(=O)c2ccc3c(c2)c(C)c(C)n3Cc2ccc(F)cc2)c1`, with 122%.
On to `CCN(CC)S(=O)(=O)c1ccc(OC)c(-n2cnnn2)c1`, for which the survival was 65%.
To `Cc1ccc(-c2cc(C(=O)Oc3ccc(C#N)cc3)no2)cc1` belongs 97%; to `Cc1cc2c(cc1S(=O)(=O)NCc1ccc(N(C)C)cc1)OCC(=O)N2`, 80%.
Consider `Cc1cccc(NC(=O)c2oc3ccc(S(=O)(=O)N4CCCCC4)cc3c2C)c1C`, for which the survival is 71%.
Turning to `COc1ccc2nc(NC(=O)c3ccc(S(=O)(=O)N4CCC(C)CC4)cc3)sc2c1`, the survival was 91%.
Then `Cc1ccc(S(=O)(=O)NCCc2cn3ccsc3n2)cc1`, with 64%.
For `O=C(CNS(=O)(=O)c1cccs1)N1CCN(c2ccccc2F)CC1`, the survival was 51%.
In the case of `O=C(CSc1nc2ccsc2c(=O)n1Cc1ccccc1F)NCc1ccccc1`, the survival was 122%.
Take `Cc1ccc(C(CC(=O)NCC2(c3ccccc3)CCCC2)c2ccccc2)c(O)c1` (stereo not given): the survival was 101%.
As for `COC(=O)c1cc2oc(C)cc2n1Cc1c(C)cc(C)cc1C`, the survival was 46%.
`COc1ccc(/C=C/c2nc(-c3ccccc3O)n(-c3ccccc3)n2)cc1OC`: the survival was 13% (active).
Then `Cc1ccc(CNC(=O)c2ccc3oc(=O)n(Cc4ccccc4)c3c2)cc1`, with 64%; and `COc1ccc2[nH]c(=O)c(CN(Cc3ccco3)C(=S)NCc3ccco3)cc2c1`, with 65% (active); and `COc1ccc(/C=C\c2onc(C)c2S(=O)(=O)N2CCC(C(=O)Nc3ccc(Cl)cc3)CC2)cc1`, with 65%.
As for `Cc1ccc2nc(Cl)c3cc(C(=O)NC4CCCCC4)sc3c2c1`, the survival was 52%.
To `COc1ccccc1OCc1nnc(SCC(=O)N(C)C)o1` belongs 52%; to `O=C(NCc1nc2ccccc2[nH]1)c1c(F)cccc1F`, 56%.
For the compound `Cc1cccc(CNC(=O)CN2C(=O)CCn3nc(-c4cn(C)c5ccccc45)cc32)c1`, the survival was 119%.
To `CCOCCc1nn2c(=O)cc(COC(=O)c3ccc(NC(=O)c4cccs4)cc3)nc2s1` belongs 112%; to `CCSc1oc(-c2ccc(F)cc2)nc1S(=O)(=O)c1ccc(C)cc1`, 45%.
Take `Cc1ccc(CNC(=O)CSc2nc3ccccc3nc2Cc2ccc(C)cc2)cc1`: the survival was 71%.
Take `COc1ccc(OC)c(CNCc2c(C(=O)O)n(Cc3cccc(F)c3)c3cc(OC)ccc23)c1`: the survival is -1% (active).
As for `CCOc1ccc(NC(=O)Cn2cc(C(=O)c3ccc(C)cc3)c(=O)c3cc4c(cc32)OCO4)cc1`, the survival was 70%.
Turning to `COc1cc(OC)cc(-n2nnc(-c3nc(-c4ccccc4Cl)no3)c2N)c1`, the survival was 86%.
On to `COc1cc(-c2noc(-c3ccc(NC4CCCCC4)c([N+](=O)[O-])c3)n2)cc(OC)c1OC`, for which the survival was 76%.
To `CNC(=O)c1ccc(Nc2nnc(-c3ccc(C)c(S(=O)(=O)N4CCCCC4)c3)c3ccccc23)cc1` belongs 54% (active); to `CCc1ccc2oc(-c3ccc(NC(=O)c4cccc(Cl)c4Cl)cc3)nc2c1`, 63%; to `Cn1c(=O)nc2n(-c3ccc(Br)cc3)c3cccc(Cl)c3cc-2c1=O`, 80%.
In the case of `Cc1cc2oc(=O)c(CC(=O)O)c(C)c2c2occ(-c3ccccc3)c12`, the survival was 53%.
For `CCN(CC)C(=O)Cn1c(SCC(=O)Nc2ccc(F)cc2)nc2ccccc21`, the survival is 100%.
In the case of `COC(=O)c1ccc(NC(=O)CSc2nc(=O)[nH]c3c2CCCC3)cc1`, the survival is 75%.
With `COc1ccc(Br)cc1C(=O)Nc1ccc2oc(-c3cccnc3)nc2c1`, the survival is 117%.
On to `Cc1ccc(OCC(=O)Nc2ccc(-c3nc4ccccc4o3)cc2)c(C)c1`, for which the survival is 63%.
As to `COC(=O)c1cc2sc(Cl)cc2n1Cc1nc(-c2ccc(OC)cc2)oc1C`, the survival is 72%.
Then `Cn1c(=O)c(=O)n(C)c2cc(N3CCOCC3)c(NS(=O)(=O)c3ccc(F)c(Cl)c3)cc21`, with 67%; and `Cc1ccc(-c2ccc(CCC(=O)O)n2-c2ccc(C(N)=O)cc2)cc1`, with 60%.
To `CCOc1cccc(C(=O)Nc2ccc3oc(-c4ccc(C(C)(C)C)cc4)nc3c2)c1` belongs 46% (active); to `O=C(NCCCN1CCN(c2ccccc2F)CC1)c1ccc2nc(CCc3ccccc3)oc2c1`, 87%; to `Cc1cccc(NC(=O)c2c(C)cc(C)nc2SCC(=O)c2ccccc2)c1`, 40% (active).
Regarding `Cc1ccc(Nc2c(-c3cccc(Cl)c3)nc3cccc(C)n23)cc1`, the survival was 49%.
Regarding `CC1=Nc2cc(C(=O)NCCc3ccc(Cl)cc3)ccc2Sc2ccc(C)cc21`, the survival is 56%.
Regarding `Cc1ccccc1OCc1nnc(SCC(=O)N(Cc2ccccc2)C(C)(C)C)o1`, the survival is 59% (active).
To `CCOC(=O)c1c(Nc2cccc(C)c2)nnc(-c2ccccc2)c1-c1ccccc1` belongs -4% (active).
On to `CCc1ccc(OC(C)C(=O)N2CCC(c3nc4ccccc4s3)CC2)cc1` (stereo not given), for which the survival was 28% (active).
Regarding `CC(=O)c1ccc(N2CCN(S(=O)(=O)c3ccc(-c4cc(C)no4)s3)CC2)cc1`, the survival is -5% (active).
Take `CCSc1ncc(Cl)c(C(=O)Nc2sc3c(c2C(=O)NCCCOC)CCCC3)n1`: the survival is 108%.
Consider `Cc1cn2c(=O)cc(COC(=O)c3ccc(NC(=O)C(C)Oc4ccccc4)cc3)nc2s1` (stereo not given), for which the survival was 8% (active).
Take `CCOC(=O)c1cc(-c2ccc(OC)cc2)nn1Cc1ccccc1`: the survival was 66%.
On to `O=C(NCc1ccc(Cl)cc1)C1CCN(C(=O)c2cnn(-c3ccccc3)c2-n2cccc2)CC1`, for which the survival was 65%.
Regarding `O=C(Nc1ccc(F)cc1Cl)n1ncc2cc(Cl)ccc21`, the survival was 13% (active).
As to `COc1ccc(-c2ccc(-c3noc(-c4cc(OC)cc(OC)c4)n3)c(OC)n2)cc1`, the survival was 45%.
With `O=C(c1ccc2c(c1)N(Cc1ccc(F)cc1)C(=O)c1ccccc1S2(=O)=O)N1CCC(Cc2ccccc2)CC1`, the survival is 72%.
For the compound `COc1ccc(CCNC(=O)Cn2c(=O)n(-c3ccccc3)c(=O)c3c(C)c(C)sc32)cc1OC`, the survival was 84% (active).
To `CCc1cccc(CC)c1NC(=O)c1c(C)oc2ccc(O)c(CN3CCOCC3)c12` belongs 90%; to `CCCN(CCC)C(=O)Cn1c(=O)n(-c2cccc(C)c2)c(=O)c2c1c1cc(OC)ccc1n2C`, 64%; to `COc1ccc(OC)c(NC(=O)Nc2cccc(OCc3cc(=O)n4cc(C)ccc4n3)c2)c1`, 101%.
As for `O=C(Nc1ccc(Cl)c(-c2nc3cc(Cl)ccc3o2)c1)c1cc([N+](=O)[O-])ccc1N1CCOCC1`, the survival is 111%.
Take `CCSc1nsc(NC(=O)Nc2cccc(OC)c2)n1`: the survival is 96%.
In the case of `COc1ccc(Oc2c(C(F)(F)F)oc3c(CN4CCCC(C)C4)c(O)ccc3c2=O)cc1` (stereo not given), the survival was 68%.
With `CC(C)(C)c1cc(C(C)(C)C)c2oc(=O)c(-c3nc4ccccc4[nH]3)cc2c1`, the survival was 69%.
As to `Cc1ccccc1C(=O)Nc1sc2c(c1C(=O)NCc1ccco1)CCC(C(C)(C)C)C2` (stereo not given), the survival was 109%.
Consider `CCN(CC)c1ccc(C(=O)Nc2ccc3nc(N(CC)CC)cc(C)c3c2)cc1`, for which the survival was 52%.
Regarding `Clc1ccc(CCNC(c2ccc(Cl)cc2)c2nnc(-c3ccccc3)o2)cc1` (stereo not given), the survival is 98%.
To `COc1ccccc1N1CCN(C(=O)c2cc3c(-c4ccccc4F)nn(C)c3s2)CC1` belongs 46% (active); to `CCCNC(=O)CSc1nc2ccccc2nc1Cc1ccc(Cl)cc1`, 74%; to `COC(=O)c1c(-c2cccs2)csc1NC(=O)c1ccc(C(C)C)cc1`, 73%.

Values taken from PubChem BioAssay AID463173 (ICCB-Longwood Screening Facility, Harvard Medical School, 2010).
